Experimental data published in the supplement of paper PMC12819154, “High-throughput peptide-centric local stability assay extends protein–ligand identification to membrane proteins, tissues and bacteria” (Nature Structural & Molecular Biology, 2025).

The targets below were run with Nc1ncnc2c1ncn2[C@@H]1O[C@H](COP(=O)(O)OP(=O)(O)OP(=O)(O)O)[C@@H](O)[C@H]1O [adenosine 5'-triphosphate] (assay: log2 fold change of tryptic peptide abundance, ligand vs vehicle (limited proteolysis) (log2 ratio); higher = more trypsin-susceptible (destabilized)). Conditions: ligand concentration: 5 mM; sample: E. coli desalted lysate; replicate design: treated before aliquoting.
Protocol: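 HT-PELSA: desalted E. coli K-12 BW25113 lysate (with 12 mM MgCl2) incubated with 5 mM ATP (pH 7) or water for 30 min at 25 C, then a 4 min trypsin pulse at 22 C. Peptides were quantified by DIA-MS (4 replicates). Value is the peptide log2 fold change (treated/control); negative = stabilized. Scale: negative = ligand-stabilized region.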
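Note: lysate desalted by size exclusion to strip endogenous ATP, peptide intensities built from DIA-NN precursor signals, and peptides missing any value discarded before comparison.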

Sequence of UniProt P75796 (P75796 whole entry): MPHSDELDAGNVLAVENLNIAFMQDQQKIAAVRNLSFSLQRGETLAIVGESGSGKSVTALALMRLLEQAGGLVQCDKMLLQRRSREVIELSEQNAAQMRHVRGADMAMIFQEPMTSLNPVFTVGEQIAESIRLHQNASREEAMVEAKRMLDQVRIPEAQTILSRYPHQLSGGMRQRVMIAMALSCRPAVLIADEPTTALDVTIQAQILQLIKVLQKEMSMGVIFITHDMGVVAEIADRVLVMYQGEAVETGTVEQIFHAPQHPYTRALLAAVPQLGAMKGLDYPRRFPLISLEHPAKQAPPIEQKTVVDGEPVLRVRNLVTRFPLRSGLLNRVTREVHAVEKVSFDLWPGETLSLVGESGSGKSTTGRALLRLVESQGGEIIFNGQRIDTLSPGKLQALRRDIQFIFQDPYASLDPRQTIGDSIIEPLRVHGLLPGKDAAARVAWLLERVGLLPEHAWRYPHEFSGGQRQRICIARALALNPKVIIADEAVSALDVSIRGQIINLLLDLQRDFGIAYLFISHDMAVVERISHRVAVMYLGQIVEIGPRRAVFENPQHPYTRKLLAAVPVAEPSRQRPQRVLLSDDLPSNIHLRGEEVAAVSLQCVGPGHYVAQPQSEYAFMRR
Sequence of UniProt P05804 (P05804 whole entry, looked up): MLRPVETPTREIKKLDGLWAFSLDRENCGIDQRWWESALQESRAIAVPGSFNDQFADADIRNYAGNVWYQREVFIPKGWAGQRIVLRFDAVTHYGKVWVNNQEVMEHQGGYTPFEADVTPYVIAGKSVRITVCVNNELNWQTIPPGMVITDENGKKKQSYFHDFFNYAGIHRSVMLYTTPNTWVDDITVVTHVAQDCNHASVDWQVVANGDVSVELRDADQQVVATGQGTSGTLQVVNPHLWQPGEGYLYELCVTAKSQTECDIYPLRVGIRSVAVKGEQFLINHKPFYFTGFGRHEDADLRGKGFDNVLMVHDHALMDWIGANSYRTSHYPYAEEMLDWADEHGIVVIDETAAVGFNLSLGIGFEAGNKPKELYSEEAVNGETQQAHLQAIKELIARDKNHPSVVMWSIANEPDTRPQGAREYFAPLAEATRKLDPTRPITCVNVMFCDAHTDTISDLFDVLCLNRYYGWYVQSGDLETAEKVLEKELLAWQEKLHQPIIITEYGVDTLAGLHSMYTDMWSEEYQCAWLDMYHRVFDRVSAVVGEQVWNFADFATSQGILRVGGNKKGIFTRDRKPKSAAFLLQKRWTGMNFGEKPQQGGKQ
Sequence of UniProt P36879 (P36879 whole entry): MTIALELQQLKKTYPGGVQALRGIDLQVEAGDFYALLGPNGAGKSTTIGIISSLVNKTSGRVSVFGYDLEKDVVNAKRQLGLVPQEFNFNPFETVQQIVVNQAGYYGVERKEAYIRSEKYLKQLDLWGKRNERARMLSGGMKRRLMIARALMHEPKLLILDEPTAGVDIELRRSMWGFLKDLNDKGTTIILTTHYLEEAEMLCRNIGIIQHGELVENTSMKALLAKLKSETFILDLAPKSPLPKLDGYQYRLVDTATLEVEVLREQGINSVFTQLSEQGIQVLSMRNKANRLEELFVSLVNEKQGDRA
Sequence of UniProt P32662 (P32662 whole entry): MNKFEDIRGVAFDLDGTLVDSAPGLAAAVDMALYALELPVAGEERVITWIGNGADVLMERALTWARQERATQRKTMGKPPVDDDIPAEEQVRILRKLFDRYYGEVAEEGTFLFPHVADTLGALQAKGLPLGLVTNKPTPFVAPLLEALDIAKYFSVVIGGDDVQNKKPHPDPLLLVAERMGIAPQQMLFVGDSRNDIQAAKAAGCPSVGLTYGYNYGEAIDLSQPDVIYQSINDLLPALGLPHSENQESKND
Sequence of UniProt P0CF91 (P0CF91 whole entry): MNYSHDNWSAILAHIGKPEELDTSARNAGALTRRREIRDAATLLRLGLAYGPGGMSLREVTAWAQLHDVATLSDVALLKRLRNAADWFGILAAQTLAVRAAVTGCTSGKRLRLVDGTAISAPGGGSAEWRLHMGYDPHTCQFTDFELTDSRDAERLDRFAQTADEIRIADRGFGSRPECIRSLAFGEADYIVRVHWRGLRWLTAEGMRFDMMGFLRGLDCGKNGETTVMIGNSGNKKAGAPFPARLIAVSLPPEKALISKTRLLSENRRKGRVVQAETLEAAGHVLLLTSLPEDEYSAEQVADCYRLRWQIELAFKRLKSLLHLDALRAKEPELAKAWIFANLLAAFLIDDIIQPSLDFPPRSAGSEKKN
Sequence of UniProt P76440 (P76440 whole entry): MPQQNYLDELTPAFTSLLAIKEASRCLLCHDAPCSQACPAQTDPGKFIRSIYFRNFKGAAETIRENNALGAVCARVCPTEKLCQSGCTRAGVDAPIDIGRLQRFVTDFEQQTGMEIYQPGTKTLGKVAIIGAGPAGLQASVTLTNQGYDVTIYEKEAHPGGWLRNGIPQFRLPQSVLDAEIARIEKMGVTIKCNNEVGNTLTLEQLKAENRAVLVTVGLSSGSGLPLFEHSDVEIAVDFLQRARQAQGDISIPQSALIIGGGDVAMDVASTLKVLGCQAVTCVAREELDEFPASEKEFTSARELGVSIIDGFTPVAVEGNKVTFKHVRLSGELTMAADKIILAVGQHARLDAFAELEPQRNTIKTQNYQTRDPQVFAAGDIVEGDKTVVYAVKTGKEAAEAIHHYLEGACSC
Sequence of UniProt P76177 (P76177 whole entry): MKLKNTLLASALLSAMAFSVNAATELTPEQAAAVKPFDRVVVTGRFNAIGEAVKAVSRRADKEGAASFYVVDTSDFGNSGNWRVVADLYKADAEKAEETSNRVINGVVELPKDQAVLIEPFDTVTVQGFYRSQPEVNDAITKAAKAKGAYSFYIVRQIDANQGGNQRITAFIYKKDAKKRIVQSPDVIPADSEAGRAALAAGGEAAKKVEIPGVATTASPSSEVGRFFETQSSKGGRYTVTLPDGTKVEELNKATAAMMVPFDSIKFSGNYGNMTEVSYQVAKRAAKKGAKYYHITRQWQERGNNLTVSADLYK
Sequence of UniProt P56258 (P56258 whole entry): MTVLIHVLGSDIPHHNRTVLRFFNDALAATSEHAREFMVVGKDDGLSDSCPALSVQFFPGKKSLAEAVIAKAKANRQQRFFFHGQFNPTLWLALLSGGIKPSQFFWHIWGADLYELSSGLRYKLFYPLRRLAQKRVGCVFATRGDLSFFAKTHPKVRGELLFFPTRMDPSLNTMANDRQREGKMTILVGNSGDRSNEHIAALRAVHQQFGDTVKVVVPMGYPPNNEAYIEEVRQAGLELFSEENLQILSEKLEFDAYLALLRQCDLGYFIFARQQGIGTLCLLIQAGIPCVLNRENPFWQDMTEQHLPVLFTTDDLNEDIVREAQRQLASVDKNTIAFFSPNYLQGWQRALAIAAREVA
Sequence of UniProt P17169 (P17169 whole entry): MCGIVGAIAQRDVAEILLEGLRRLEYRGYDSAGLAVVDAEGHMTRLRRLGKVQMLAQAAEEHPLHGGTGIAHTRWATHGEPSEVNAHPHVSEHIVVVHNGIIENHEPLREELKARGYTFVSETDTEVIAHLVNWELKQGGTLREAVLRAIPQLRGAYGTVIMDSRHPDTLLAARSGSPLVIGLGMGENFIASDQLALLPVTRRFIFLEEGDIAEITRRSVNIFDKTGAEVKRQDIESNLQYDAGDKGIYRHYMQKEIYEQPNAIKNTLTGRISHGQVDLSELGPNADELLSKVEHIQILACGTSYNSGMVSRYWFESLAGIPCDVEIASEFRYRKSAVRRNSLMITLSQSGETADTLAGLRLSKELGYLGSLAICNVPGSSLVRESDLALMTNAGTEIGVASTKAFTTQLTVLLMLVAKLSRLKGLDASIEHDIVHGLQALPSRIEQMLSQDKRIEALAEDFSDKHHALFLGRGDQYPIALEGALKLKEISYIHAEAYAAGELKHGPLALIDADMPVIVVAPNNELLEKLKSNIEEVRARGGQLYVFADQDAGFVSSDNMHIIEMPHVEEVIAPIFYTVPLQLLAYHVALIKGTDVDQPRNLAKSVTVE
Sequence of UniProt P46859 (P46859 whole entry): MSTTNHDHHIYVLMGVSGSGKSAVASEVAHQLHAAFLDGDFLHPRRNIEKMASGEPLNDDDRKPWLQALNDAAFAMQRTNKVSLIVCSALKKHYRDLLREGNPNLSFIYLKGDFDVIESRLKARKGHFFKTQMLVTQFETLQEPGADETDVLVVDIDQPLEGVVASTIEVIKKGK
Sequence of UniProt P75874 (P75874 whole entry): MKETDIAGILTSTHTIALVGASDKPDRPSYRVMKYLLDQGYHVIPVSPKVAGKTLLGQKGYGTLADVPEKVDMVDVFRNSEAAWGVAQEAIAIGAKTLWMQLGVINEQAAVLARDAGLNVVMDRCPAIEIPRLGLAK
Sequence of UniProt P10371 (P10371 whole entry): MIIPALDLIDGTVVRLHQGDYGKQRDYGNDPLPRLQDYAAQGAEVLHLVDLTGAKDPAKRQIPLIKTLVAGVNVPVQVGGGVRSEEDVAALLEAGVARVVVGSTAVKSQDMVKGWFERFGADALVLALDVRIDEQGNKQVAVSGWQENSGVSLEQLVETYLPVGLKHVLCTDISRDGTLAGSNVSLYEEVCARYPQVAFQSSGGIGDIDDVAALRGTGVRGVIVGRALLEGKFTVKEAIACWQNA
Sequence of UniProt P15640 (P15640 whole entry): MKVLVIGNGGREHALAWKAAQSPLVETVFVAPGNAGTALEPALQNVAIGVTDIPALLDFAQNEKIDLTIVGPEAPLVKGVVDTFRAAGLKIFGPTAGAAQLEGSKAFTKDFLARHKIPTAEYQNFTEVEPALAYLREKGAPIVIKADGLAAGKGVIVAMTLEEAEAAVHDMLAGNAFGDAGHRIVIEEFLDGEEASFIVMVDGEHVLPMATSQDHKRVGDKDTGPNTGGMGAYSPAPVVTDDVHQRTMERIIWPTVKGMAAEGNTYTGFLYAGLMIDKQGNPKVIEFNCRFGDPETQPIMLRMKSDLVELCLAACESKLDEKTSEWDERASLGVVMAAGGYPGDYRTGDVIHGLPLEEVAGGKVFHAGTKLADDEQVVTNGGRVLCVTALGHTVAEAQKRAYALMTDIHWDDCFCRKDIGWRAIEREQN

| Target | log2 fold change |
| --- | --- |
| UniProt P15640 (peptide sequence: TSEWDER, peptide start residue: 323) | -1.28 |
| UniProt P64624 (peptide sequence: QIVLNLYEK, peptide start residue: 192) | 0.361 |
| UniProt P10423 (peptide sequence: KSWHNVTGSTVIAAHEGK, peptide start residue: 90) | -0.451 |
| UniProt P76440 (peptide sequence: EELDEFPASEKEFTSAR, peptide start residue: 286) | 0.874 |
| UniProt P36938 (peptide sequence: FMHLDKDGAIR, peptide start residue: 268) | -0.898 |
| UniProt P36879 (peptide sequence: TYPGGVQALR, peptide start residue: 13) | -3.15 |
| UniProt P80668 (peptide sequence: TAADHLTR, peptide start residue: 261) | -1.12 |
| UniProt P10371 (peptide sequence: DYGNDPLPR, peptide start residue: 26) | -0.955 |
| UniProt P37342 (peptide sequence: SESLDDFFTR, peptide start residue: 261) | 0.46 |
| UniProt P0CF91 (peptide sequence: SLLHLDALR, peptide start residue: 320) | 0.694 |
| UniProt P30178 (peptide sequence: QMGSEEQEAK, peptide start residue: 22) | -1.15 |
| UniProt P76177 (peptide sequence: KRIVQSPDVIPADSEAGR, peptide start residue: 179) | 2.16 |
| UniProt P02358 (peptide sequence: TKHAVTEASPMVK, peptide start residue: 92) | 0.374 |
| UniProt P75874 (peptide sequence: YLLDQGYHVIPVSPK, peptide start residue: 35) | 0.437 |
| UniProt P15043 (peptide sequence: FGKPFMALIR, peptide start residue: 591) | 0.672 |
| UniProt P23837 (peptide sequence: EITEQYEGK, peptide start residue: 451) | -1.72 |

| Target | log2 fold change |
| --- | --- |
| UniProt P76562 (peptide sequence: EHYRLRR, peptide start residue: 544) | 0.855 |
| UniProt P56258 (peptide sequence: VGCVFATR, peptide start residue: 136) | -0.934 |
| UniProt P46859 (peptide sequence: GDFDVIESR, peptide start residue: 112) | -0.658 |
| UniProt P75796 (peptide sequence: VHGLLPGKDAAAR, peptide start residue: 430) | 1.01 |
| UniProt P17169 (peptide sequence: LKSNIEEVR, peptide start residue: 530) | -0.459 |
| UniProt P33602 (peptide sequence: IAPYYHLFGSDELSQR, peptide start residue: 812) | 0.28 |
| UniProt P02925 (peptide sequence: IAGDYIAKK, peptide start residue: 136) | 1.27 |
| UniProt P08839 (peptide sequence: TSHTSIMAR, peptide start residue: 187) | 0.443 |
| UniProt P36999 (peptide sequence: RYPQVTFCVASSHR, peptide start residue: 128) | -0.656 |
| UniProt P07118 (peptide sequence: TGNMMQPQLADKIR, peptide start residue: 582) | 2.07 |
| UniProt P13035 (peptide sequence: IGLFMYDHLGK, peptide start residue: 103) | 0.643 |
| UniProt P05804 (peptide sequence: DKNHPSVVMWSIANEPDTRPQGAR, peptide start residue: 399) | -0.737 |
| UniProt P25524 (peptide sequence: EYGVESLHK, peptide start residue: 192) | -0.706 |
| UniProt P32662 (peptide sequence: TMGKPPVDDDIPAEEQVR, peptide start residue: 75) | 0.514 |
| UniProt P27126 (peptide sequence: IGMDNAWLGR, peptide start residue: 45) | -0.467 |
